Only some compounds are listed: those with a hit (about 3.4% of all), similar ones and a draw of the others.
GCN5L2 inh = inhibitors of human GCN5L2 histone acetyltransferase. GCN5L2 HAT assay, ThioGlo1 CoA-SH fluorescence. 0.21% of 390,000 active. Q92830. Potency, µM (top dose mostly 58.9 µM), inactives show at the highest dose activity change, negative = inhibition, actives largely listed as inhibitors; note: % is set by controls: 0 for no effect and ±100 for the full control effect
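ThioGlo1-coupled HAT assay: 20nM GCN5L2, 70uM acetyl-CoA, 75uM H3(1-25) peptide, pH 7.5. Fluorescence read at 340/540nm at start and after 20 min at room temperature.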
GLS inh = inhibitors of human glutaminase (GLS) | 0.21% of 410,000 active | O94925 | Potency, µM (series often up to 45.5 µM), without a hit: at the highest dose activity change, negative = inhibition, usual class: inhibitors | GLS enzymatic activity, qHTS titration; note: % is set by controls: 0 for no effect and ±100 for the full control effect
Target sequence (O94925 whole entry, looked up): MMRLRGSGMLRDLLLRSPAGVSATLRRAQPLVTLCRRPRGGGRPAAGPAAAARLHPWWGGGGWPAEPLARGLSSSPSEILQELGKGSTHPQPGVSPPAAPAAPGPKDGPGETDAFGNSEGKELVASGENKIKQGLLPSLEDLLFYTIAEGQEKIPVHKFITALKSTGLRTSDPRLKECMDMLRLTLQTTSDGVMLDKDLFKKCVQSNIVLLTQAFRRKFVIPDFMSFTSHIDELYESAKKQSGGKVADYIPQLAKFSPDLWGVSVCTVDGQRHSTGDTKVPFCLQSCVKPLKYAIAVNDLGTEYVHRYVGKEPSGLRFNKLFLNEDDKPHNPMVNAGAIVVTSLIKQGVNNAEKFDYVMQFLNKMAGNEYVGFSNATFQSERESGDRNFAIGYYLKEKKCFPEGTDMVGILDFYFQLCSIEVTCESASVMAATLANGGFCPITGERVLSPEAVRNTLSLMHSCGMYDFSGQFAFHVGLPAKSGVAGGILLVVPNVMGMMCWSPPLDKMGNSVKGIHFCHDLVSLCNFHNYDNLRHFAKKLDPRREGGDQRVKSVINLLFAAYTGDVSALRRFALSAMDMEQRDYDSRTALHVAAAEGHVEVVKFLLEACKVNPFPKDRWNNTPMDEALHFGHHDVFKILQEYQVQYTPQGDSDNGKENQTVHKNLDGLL
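Assay buffer: 45 mM KH2PO4 pH 8.2, 0.02% Tween-20. hKGA acts on L-glutamine (1 mM solution added); product glutamate is reported by an oxidase/peroxidase Amplex Red coupling, with fluorescence taken at baseline and 30 min.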
VDR inhibitor = blocks the human vitamin D receptor; P11473; VDR-SRC2-3 peptide fluorescence polarization, 2 h; Potency, µM, for inactives: max response, negative = inhibition, most hits filed as inhibitors; 0.93% of 400,000 active; note: % is set by controls: 0 for no effect and ±100 for the full control effect
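Fluorescence polarization assay measuring small-molecule disruption of VDR binding to the coregulator peptide SRC2-3. Compounds were pin-transferred (23 nl) into the reagent mix and incubated 2 h at room temperature before reading.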
PLK1 PBD inh = PLK1 (human) polo-box domain binding inhibition; Potency, µM, for the others: max response, negative = inhibition, most hits filed as inhibitors; 2.8% of 360,000 active; AID 720504; P53350; Plk1 PBD binding of FITC phosphopeptide, fluorescence polarization; note: series mostly up to about 57 µM; % is set by controls: 0 for no effect and ±100 for the full control effect; nearly all actives have a fitted effect of over 65% in size
PKM2 activator = PKM2 (human) enzyme activation; P14618; purified PKM2, Kinase-Glo ATP luminescence, activation; response scale: 0% is enzyme alone, no compound; Potency, µM (top dose mostly 57.5 µM), without a hit: at the highest dose activation, hits mostly activators; 0.34% of 260,000 active; note: % is set by controls: 0 for no effect and ±100 for the full control effect; nearly all actives have a fitted effect of over 55% in size
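Purified hPK-M2 (>95% pure) converted ADP (0.1 mM final) to ATP with 0.5 mM PEP in 50 mM imidazole pH7.2, KCl, MgCl2, Tween 20, BSA; 1 h at room temperature. ATP detected by Kinase-Glo luminescence.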
Mito fusion act = mitochondrial division inhibition or fusion activation; 0.23% of 320,000 active; S. cerevisiae fusion-defective mutant growth rescue, CellTiterGlo 48 h; AID 485298; Potency, µM (highest dose often 46.1 µM), for the others: at the highest dose growth rescue (activation), usual class: activators; note: % of control where 0% means no effect; nearly all actives have a fitted effect of over 45% in size
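Yeast fusion mutant, YPEG (non-fermentable carbon), compound, 48 h at 37C non-permissive; CellTiterGlo added, 10 min RT, luminescence read. Rescued growth = division inhibition.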
* marks the source's active call; other numbers are inactive results; ? = inconclusive; nt = no result given; [ ] = remark or other dose. Calls come from the whole dose curve; as a rule, active = well fitted curve in the direction sought with a large enough effect; inconclusive = small, poorly fitted or top-dose-only effect, or another doubt; inactive = no such curve, though single readings can be large; an effect the other way counts as inactive or inconclusive. Potency is the fitted concentration of half-maximal effect.

SMILES | GCN5L2 inh | GLS inh | VDR inhibitor | PLK1 PBD inh | PKM2 activator | Mito fusion act
COc1ccc(NC(=O)CN(C)C(=O)/C=C/c2ccc(OCc3ccccc3)cc2)cc1 | -1% | 2% | -16% | 30µM* | nt | 0%
CCCCCCCCCCCCCCC(F)C(=O)O (stereo not given) | -16% | nt | -15% | nt | nt | nt
COC(=O)CCN(C(C)=O)c1ccc(N)cc1 | -4% | 3% | ? | 27µM* | -1% | -2%
CCOc1ccc(OCC)c(NC(=O)C2CCN(S(=O)(=O)c3c(C)[nH]c(=O)[nH]c3=O)CC2)c1 | -3% | ? | -24% | 17µM* | -1% | 4%
O=C(N/N=C/c1ccc(F)cc1)c1cc(-c2ccco2)nc2ccccc12 | ? | 10µM* | 3% | ? | ? | -8%
Cc1ccc(C)c2c1c1ccccc1n2C | -4% | 6% | 9% | 2% | -4% | -2%
Cc1ccccc1Cc1n[nH]c(=S)n1N | -6% | 2% | -6% | -11% | -5% | -7%
CCn1nnc(NC(=O)CSc2ccc(Cl)cc2)n1 | -16% | ? | -4% | 27µM* | -2% | -5%
COc1ccc(C(=O)Nc2ccc(Cl)c(S(=O)(=O)Nc3ccccc3OC)c2)cc1 | -9% | -4% | -12% | 2% | 2% | ?
Cc1cc(C(=O)NC2CCCc3c2cnn3-c2ccc(C(C)(C)C)cc2)n[nH]1 (stereo not given) | -1% | 16% | 1% | -7% | nt | 24%
O=C(CSc1nccn1-c1cccc(Cl)c1)Nc1cccc2ccccc12 | -8% | 4% | 4% | nt | nt | nt
O=C(CCN1C(=O)/C(=C/c2ccc(Cl)cc2)SC1=S)Nc1cccc(C(=O)O)c1 | -4% | 3% | -10% | ? | nt | -4%
Cc1cccc(N2CCN(C(=O)c3ccc4c(c3)NC(=O)C(CSCc3cccc(F)c3)N4)CC2C)c1 (stereo not given) | 14µM* | 4% | ? | ? | nt | 0%
COc1cccc(CNC(=O)c2nc(Cn3nc(C)c(Br)c3C)no2)c1 | -2% | -9% | 5% | nt | nt | 1%
C=CCOc1cccc(/C=C\c2nc(O)c([N+](=O)[O-])c(=O)[nH]2)c1 | -23% | 2% | 14µM* | -7% | nt | 4%
NS(=O)(=O)c1ccc(N2CCCC2=O)c([N+](=O)[O-])c1 | -3% | -3% | 20% | -12% | 2% | 8%
CCCCNC(=O)c1cnc2c(-c3ccc(OCC)c(OCC)c3)c(C)nn2c1-c1ccccc1 | -5% | -6% | 19% | nt | nt | nt
Cc1cccc(OC(=O)c2cncc(Br)c2)c1 | -5% | -8% | -16% | 27µM* | 0% | -6%
CC(C)Cc1nc(N2CCN(C(=O)c3ccco3)CC2)c(C#N)c2c1CCC2 | -14% | 9% | -18% | -14% | 22µM* | ?
CCOC(=O)N1CCN(CCC(=O)c2ccc(Br)cc2)CC1 | -1% | -10% | 18µM* | 0.67µM* | nt | 0%
Cc1ccc(CNC(=O)c2c(-c3ccccc3Cl)noc2C)cc1 | -1% | 0% | 11% | 2% | nt | 6%
COc1ccc(OC)c(-n2c(-c3cccc(O)c3)n[nH]c2=S)c1 | -16% | -6% | -24% | 27µM* | 5% | 5%
Cc1cccc(CNC(=O)c2ccccc2NC(=O)C2=CSCCO2)c1 | -2% | 3% | 0% | ? | nt | 3%
CCCCC/C=C\C[C@@H](O)/C=C/C=C/C=C/[C@@H](O)CCCC(=O)O | nt | nt | -15% | nt | nt | nt
Cc1ccc(-c2cc(C(F)(F)F)c(C#N)c(SCC(=O)Nc3ccccc3F)n2)cc1 | -16% | -12% | -13% | nt | nt | nt
SMILES | GCN5L2 inh | GLS inh | VDR inhibitor | PLK1 PBD inh | PKM2 activator | Mito fusion act
O=C(CCCCCNC(=O)c1ccccc1)C[N+](=O)[O-] | -9% | -16% | ? | -11% | 6% | 9%
Cc1ccn(S(=O)(=O)c2ccc3oc(=O)ccc3c2)n1 | -4% | 0% | -5% | -4% | 10µM* | -11%
O=C(O)CCN1C(=O)/C(=C/c2ccc(-c3nc4ccccc4s3)o2)SC1=S | ? | ? | ? | 9.5µM* | -1% | 3%
CC1(Cc2ccccc2F)C(=O)Nc2c(Cl)ccc(Cl)c21 (stereo not given) | nt | 8% | nt | 2% | nt | nt
c1ccc2c(c1)[nH]c1nc(SCCN3CCOCC3)nnc12 | -8% | 7% | -1% | 27µM* | -12% | 1%
COc1ccccc1Cc1c(-c2ccco2)nc2ccc(Br)cn12 | nt | -21% | nt | 13µM* | nt | nt
O=C(c1ccc2[nH]ccc2c1)N1CCCC(Nc2ccccc2)C1 (stereo not given) | -4% | 22% | 4% | ? | 1%[0.46 µM] | 30%
CC(C)CCC[C@@H](C)[C@H]1CC[C@H]2[C@@H]3CC=C4C[C@@H](O)CC[C@]4(C)[C@H]3CC[C@]12C | 14% | -2% | 3% | nt | nt | nt
Cc1ccc(S(=O)(=O)Cc2nc(-c3ccc(C(=O)NCc4ccccc4F)cc3)oc2C)cc1 | 25µM* | nt | 8% | nt | nt | nt
COc1ccc(N=c2ssnc2Cl)cc1 | 13µM* | -10% | ? | 1.7µM* | -46% | -1%
CCN(CC)CCCNC(=O)c1cc(Cl)c(NC(=O)C2=C(C)OCCS2)cc1OC | -3% | -10% | 4% | -3% | nt | -6%
CN(C(=O)CO)c1c(I)c(C(=O)NCC(O)CO)c(I)c(C(=O)NCC(O)CO)c1I (stereo not given) | nt | -6% | nt | nt | nt | nt
COc1cc2c(cc1OC)CN(C(=O)c1ccc(OC)c([N+](=O)[O-])c1)CC2 | -3% | -9% | 11% | 1% | 0% | -1%
CN(N)c1ccc2c(C(F)(F)F)cc(C(F)(F)F)nc2n1 | -6% | -20% | -12% | 24µM* | 1% | 27%
O=C(NC(=S)N1CCN(c2ccc(C(F)(F)F)cc2[N+](=O)[O-])CC1)c1cccs1 | -1% | -12% | -1% | -8% | 3% | 19%
Nc1nc(SCC(=O)Nc2cccnc2Cl)n[nH]1 | -5% | ? | -19% | 12µM* | 18% | 3%
CCNc1ncc2nc(-c3cccc(C#N)c3)c(=O)n(C)c2n1 | 35µM* | nt | -11% | nt | nt | nt
O=C(c1ccc(-c2cccc(Cl)c2)o1)N1CCN(c2ccc([N+](=O)[O-])cc2)CC1 | 10% | -29% | ? | 27µM* | 16% | 3%
Cc1cccc(-c2cc3nc(C)cc(NCCCn4ccnc4)n3n2)c1 | 3% | 4% | 3% | 24µM* | -3% | 1%
COc1cccc(-c2nnc3sc(-c4ccccn4)nn23)c1 | -3% | 3% | -13% | 27µM* | -6% | 17%
Cn1[nH]c2c(c1=O)[C@H](c1ccc(F)cc1)O[C@H](CCc1ccccc1)C2 | nt | 11% | nt | 19µM* | nt | nt
Cc1ccc(OCCn2cc(/C=N/NC(=O)c3ccncc3)c3ccccc32)cc1 | -1% | -12% | 8% | 15µM* | 0% | 13%
